Compound activity: PubChem, National Center for Advancing Translational Sciences (NCATS)
Hits are enriched below; roughly 2.5% of the tested compounds scored in any of these assays.
Cruzain inh noDet: cruzain (T. cruzi) inhibition without detergent. AID 1476. actives 2.3% (n = 200,000). P25779. purified cruzain, Z-FR-AMC fluorescence, no detergent. Potency, µM, without a hit: max response, negative = inhibition, usual class: inhibitors;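 also: plate controls were enzyme without inhibitor for no effect and buffer without enzyme for full effect; nearly all actives have a fitted effect of over 40% in size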
Target sequence (P25779 123-467 limits assumed): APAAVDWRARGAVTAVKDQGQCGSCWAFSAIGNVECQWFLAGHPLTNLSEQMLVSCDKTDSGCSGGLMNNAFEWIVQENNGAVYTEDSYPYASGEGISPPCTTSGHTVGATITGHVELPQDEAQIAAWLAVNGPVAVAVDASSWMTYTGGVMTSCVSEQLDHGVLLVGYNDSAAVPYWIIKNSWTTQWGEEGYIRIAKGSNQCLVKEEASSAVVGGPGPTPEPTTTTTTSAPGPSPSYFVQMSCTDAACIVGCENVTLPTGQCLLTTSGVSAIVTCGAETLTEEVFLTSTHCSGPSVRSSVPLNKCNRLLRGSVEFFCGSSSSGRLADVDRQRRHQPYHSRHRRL
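Detergent-free condition (0.00005% Triton X-100) in acetate buffer pH 5.5 with DTT. 1.5 nM enzyme and compound were pre-mixed 15 min, then 2 uM Z-FR-AMC substrate added; reaction progress from fluorescence change between first and third reads (60 s).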
Cruzain Triton: blocks cruzain activity in presence of Triton detergent; actives 0.43% (n = 200,000); Potency, µM, inactives show max response, negative = inhibition, usual class: inhibitors; AID 1478; purified cruzain, Z-FR-AMC fluorescence, 0.01% Triton;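 also: plate controls were neutral wells for no effect and buffer without enzyme for full effect; nearly all actives have a fitted effect of over 40% in size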
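In this qHTS format, compounds are incubated with 1.5 nM cruzain for 15 min at room temperature before 2 uM Z-FR-AMC is added. Release of AMC is followed at 360/450 nm, and progress is taken as the 60 s fluorescence difference.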
* marks the source's active call; other numbers are inactive results; ? = inconclusive. Calls follow the shape of the dose curve; as a rule, active = well fitted curve in the direction sought with a large enough effect; inconclusive = small, poorly fitted or top-dose-only effect, or another doubt; inactive = no such curve, though single readings can be large; an effect the other way counts as inactive or inconclusive. Potency is read from the fitted curve at half-maximal effect.

SMILES	Cruzain inh noDet	Cruzain Triton
Nc1c(-c2cccc([N+](=O)[O-])c2)nc2ccccn12	20µM*	-10.2%
COc1ccc(NC(=O)c2ccc(CNS(=O)(=O)c3ccc4c(c3)C(C)(C)C(=O)N4C)cc2)cc1	-6.0%	2.7%
Cc1ncc(COC(=O)C(C)C)c2cc(C(=O)Nc3ccccc3C(F)(F)F)c(=O)oc12	12.9%	-1.6%
CCC(C=C[C@@H]1OC(=O)C=C[C@H]1C)=C[C@H](C)CC=CC(C)=C[C@@H](C)C(=O)[C@@H](C)[C@H](O)[C@@H](C)CC(C)=CC(=O)O	?	6.6%
O=C(NC(=S)Nc1ccccc1N1CCOCC1)c1sc2ccccc2c1Cl	10µM*	0.7%
O=C(NNC(=S)NC(=O)c1cccs1)c1ccc(NC(=O)c2ccccc2)cc1	20µM*	0.9%
COC(=O)CN1C(=O)CSc2ccc(S(=O)(=O)Nc3cccc(Cl)c3C)cc21	-0.1%	-7.4%
Cc1cnc(CNc2nc(-c3ccc(N(C)C)cc3)nc3ccccc23)cn1	12.2%	-7.9%
Cc1nc(NC(=O)c2ccccc2)sc1-c1csc(Nc2ccc(F)cc2)n1	15.8µM*	-2.8%
CCCCCn1c(N)c(C(=O)NCc2cccs2)c2nc3ccccc3nc21	4.1%	0.2%
COc1ccc(-c2cn3c(n2)sc2cc(C(=O)NC4CCCCCC4)ccc23)cc1	-7.8%	-4.6%
CC(=O)c1ccc(NC(=O)c2ccc(-c3nc(CSc4ccc(C)cc4)c(C)o3)cc2)cc1	?	-2.2%
O=C(CCCn1ccc2cc(S(=O)(=O)N3CCCC3)ccc21)NCc1ccc(Cl)cc1	18.8%	-7.4%
COc1cccc(C(=O)NCC(c2ccc(N(C)C)cc2)N2CCc3ccccc32)c1 (configuration not stated)	?	-12.9%
CSCCC(NC(=O)c1ccccc1)C(=O)OCC(=O)Nc1ccc(C)c(Cl)c1 (configuration not stated)	-14.3%	14.1µM*
CC(=O)NC(=S)Nc1ccc(NC(=O)c2cccs2)cc1	-10.3%	1.3%
COc1ccc(-n2c(=O)c3ccccc3n(Cc3ccc(F)cc3Cl)c2=O)cc1OC	-4.1%	-2.1%
Nc1ccc2c(c1)C/C(=C/c1ccco1)C2=O	?	-15.1%
COc1ccc2c(c1)CC/C(=C/c1ccco1)C2=O	20µM*	22.4µM*
CCOc1ccccc1C(=O)NCc1ccc2c(c1)OCO2	-8.4%	2.0%
O=C(CSc1ccccc1)N1CCc2c([nH]c3ccccc23)C1c1ccc(Cl)cc1 (configuration not stated)	12.6µM*	2.3%
O=C(COc1ccccc1[N+](=O)[O-])N/N=C/c1ccc(O)cc1	-6.9%	-4.8%
CCOc1ccc(C2Nc3ccc4ccccc4c3-c3c2c(=O)oc2ccccc32)cc1 (configuration not stated)	7.94µM*	-12.7%
CC(C)C[C@@H](CC(=O)N[C@H](CC(=O)N[C@@H]1CCNC[C@H]1C(=O)N[C@H](CC(=O)N[C@@H](CCC(=O)O)CC(=O)O)Cc1c[nH]c2ccccc12)C(C)C)NC(=O)[C@@H]1CNCC[C@H]1N	-6.4%	1.1%
COc1ccc(-c2nc3ccccc3s2)cc1NC(=O)COc1cccc(C)c1	1.7%	-3.3%
SMILES	Cruzain inh noDet	Cruzain Triton
Cc1ccc(CNC(=O)Cn2c(=O)n(Cc3ccccc3)c(=O)c3sc4ccccc4c32)cc1	4.9%	-1.3%
COC(=O)c1sccc1NC(=S)N1CCCCC1	-1.9%	-1.2%
CC(C)=CCCC(C)C1CC[C@@]2(C)C3=C(CC[C@@]12C)C1(C)CCC(O)C(C)(C)C1CC3 (some centres not stated)	?	-2.8%
COc1ccc(-c2nc(NC(=O)c3ccccc3)sc2-c2ccc([N+](=O)[O-])cc2)cc1	7.94µM*	-1.8%
O=C(Nc1ccc(Cn2cccn2)cc1)c1ccc(COc2ccc(Br)cc2)cc1	12.6µM*	2.4%
COCCNc1ccc(-c2nc(-c3ccco3)no2)cc1[N+](=O)[O-]	3.16µM*	-2.6%
CN(C)S(=O)(=O)c1ccc(C(=O)Nc2cc(S(=O)(=O)Nc3ccccc3Cl)ccc2N2CCCCC2)cc1	25.1µM*	-4.7%
COc1cccc2c1cc1c(=O)n(CC(=O)NCc3ccco3)nc(C)n12	-2.1%	-1.7%
CC(C)Cn1cc(NC(=O)N2CCN(c3cccc(Cl)c3)CC2)c2ccccc2c1=O	2.5%	-6.8%
Cc1ccc(Cl)cc1Nc1nc(-c2sc(NC(=O)c3cccc(Cl)c3)nc2C)cs1	3.98µM*	11.1%
CCOC(=O)c1cc(C)n(CC2CCC(C(=O)Nc3ccc(OC)cc3)CC2)c1C (configuration not stated)	15.5%	-8.3%
CCOC(=O)CC(=O)CSc1nc(C)cc(C)c1C#N	4.1%	2.8%
CCOc1ccccc1C(=O)NCC(=O)OCC(=O)NCCc1ccc(S(N)(=O)=O)cc1	15.8µM*	25.1µM*
Cc1ccccc1-c1cncnc1Nc1ccccc1	1.1%	-1.1%
O=C(O)c1ccc(/C=N\N=C2c3ccccc3-c3ccccc32)cc1	-6.4%	0.1%
CC(CCC(=O)O)C1CCC2C3CC(O)[C@@H]4CC(O)CC[C@]4(C)C3CC[C@@]12C (some centres not stated)	?	5.7%
Cc1ccc(-n2ncc3c(NC4CCCCC4)ncnc32)cc1	5.9%	0.3%
COc1ccc(S(=O)(=O)n2nc(OC(=O)c3ccco3)cc2N)cc1	20µM*	12.6µM*
COc1ccc(NC(=O)Cn2c(SCc3cccc(Cl)c3)nc3ccncc32)c(OC)c1OC	21.9%	-10.9%
COc1cc(NS(=O)(=O)c2ccc(NC(=S)NC(=O)c3sc4ccccc4c3Cl)cc2)nc(OC)n1	-7.0%	-5.5%
Cc1nc(C(=O)Nc2ccc(Cl)cc2Cl)nn1-c1cc(OC(C)C)c(Cl)cc1Cl	25.1µM*	-0.9%
COc1ccc(OCC(=O)N(Cc2cccc(OC)c2)C2CCS(=O)(=O)C2)cc1 (configuration not stated)	0.4%	-2.8%
Cc1c(C)c2cc(Cl)c(O)c(CN(C)C)c2oc1=O	?	31.6µM*
COc1ccc(NC(=O)COC(=O)/C=C/C(=O)OCC(=O)Nc2ccc(OC)c(Cl)c2)cc1Cl	25.1µM*	-19.7%
Cc1ccc(C(=O)Nc2ccc(N3CCOCC3)cc2)cc1	3.7%	6.7%
SMILES	Cruzain inh noDet	Cruzain Triton
O=C(/C=C\c1ccc2c(c1)OCO2)NC1CC(=O)N(c2ccc(Cl)cc2)C1 (configuration not stated)	-8.6%	-1.5%
c1cc2c3c(cccc3c1)NC1(CCCCC1)N2	7.94µM*	0.0%
CCN(CC)CCNc1ncnc2c1[nH]c1ccc(OC)cc12	?	4.2%
S=C=Nc1cccc2ccccc12	-28.3%	-3.0%
COc1ccc(NC(=O)CN2CCN(S(=O)(=O)c3ccc(Br)cc3)CC2)cc1	11.6%	-2.4%
C=C1CCO[C@@]2([C@H](O)[C@@](C)(O)CO)NC(=O)[C@]1(O)NC2=O	6.5%	5.1%
COc1ccccc1-c1nc(C#N)c(N2CCC(Cc3ccccc3)CC2)o1	?	35.5µM*
CC(=O)c1cccc(N(C(=O)Cn2nnc3ccccc32)C(C(=O)NCc2ccccc2)c2ccc(F)cc2)c1 (configuration not stated)	-28.3%	-1.6%
Nc1cc(C(=O)O)[nH]c(=O)n1	9.0%	1.6%
CCC(Oc1ccccc1)C(=O)Nc1ccc(-c2nnc(-c3ccco3)o2)cc1 (configuration not stated)	8.8%	-6.6%
Cc1ccc(Cl)cc1-n1ncc2c(N3CCN(Cc4ccccc4)CC3)ncnc21	-4.3%	1.9%
CCOC(=O)c1c(NC(=O)C2c3ccccc3Oc3ccccc32)sc(C(C)=O)c1C	?	-0.7%
O=C(Nc1noc2ccccc12)c1ccc(F)cc1	1.5%	-1.8%
